# Source: PubChem
# GC-B act: GC-B (human) receptor activation | 0.11% of 370,000 active | HEK293-GC-B cells, CNP EC30, cGMP TR-FRET; 0% at EC30 CNP, 100% saturating CNP | activation, % at 10 µM | P20594;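 active = activation at 10 µM reaching about 35% in either raw or pattern-adjusted values, limit read from the data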
# NPR1 activator: GC-A (human) enzyme activation; 0.14% of 370,000 active; AID 1671463; HEK293 GC-A cells, cGMP TR-FRET, EC30 ANP; 0% at EC30 ANP, 100% saturating ANP; P16066; activation, % at 10 µM; in the data active = activation above about 40%
# ADAM10 inh: inhibits human ADAM10; 0.62% of 370,000 active; inhibition, % at 7 µM; AID 720582; O14672; recombinant ADAM10, EDANS/DABCYL FRET peptide cleavage, 3 h;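 active = inhibition above a per-campaign cutoff equal to the mean of compounds falling between control-based bounds plus 3 SD, cut at about 20% in these data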;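 note: 0% = DMSO wells while the 100% control is not disclosed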
# ADAM17 inh: inhibitors of human ADAM17; inhibition, % at 6.95 µM; recombinant ADAM17, EDANS/DABCYL FRET peptide cleavage; 0.83% of 370,000 active; P78536;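 active = inhibition above the mean of compounds lying between control limits plus 3 SD, set per campaign, cut at about 8.5% in these data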;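 note: 0% = DMSO-only wells as the low control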
# Target sequence (P78536 215-824 limits assumed): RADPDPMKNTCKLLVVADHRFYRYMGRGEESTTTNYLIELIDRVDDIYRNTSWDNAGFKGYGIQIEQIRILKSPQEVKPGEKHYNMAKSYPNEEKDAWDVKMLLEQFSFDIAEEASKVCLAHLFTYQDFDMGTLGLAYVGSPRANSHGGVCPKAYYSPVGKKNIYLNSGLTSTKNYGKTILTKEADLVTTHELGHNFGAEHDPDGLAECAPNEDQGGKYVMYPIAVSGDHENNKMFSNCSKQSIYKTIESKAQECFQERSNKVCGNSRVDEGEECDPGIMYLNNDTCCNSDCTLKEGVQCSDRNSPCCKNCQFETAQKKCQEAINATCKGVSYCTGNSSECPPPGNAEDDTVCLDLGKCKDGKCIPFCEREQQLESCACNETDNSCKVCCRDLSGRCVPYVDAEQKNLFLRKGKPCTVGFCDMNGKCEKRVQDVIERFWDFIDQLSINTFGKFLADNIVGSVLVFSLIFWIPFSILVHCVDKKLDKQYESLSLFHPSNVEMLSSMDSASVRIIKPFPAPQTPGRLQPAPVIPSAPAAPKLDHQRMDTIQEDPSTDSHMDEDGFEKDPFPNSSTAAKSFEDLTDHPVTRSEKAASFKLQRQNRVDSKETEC
# FAS TE block: blocks the thioesterase domain of human fatty acid synthase. P49327. recombinant FAS-TE, OMFH fluorogenic substrate, fluorescence endpoint. inhibition, % at 15 µM. 0.67% of 360,000 active;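 active = compounds whose normalised, plate-corrected inhibition of enzyme fluorescence in the single-dose primary screen is 50% or more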;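 note: 0% = DMSO with enzyme and 100% = substrate without enzyme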
# FAS-TE conf: FAS thioesterase (human) inhibition, confirmation; recombinant FAS-TE, OMFH fluorogenic substrate, fluorescence; 45% of 2,300 active; inhibition, % at 15 µM; shares compounds with FAS TE block;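 active = compounds inhibiting the enzyme by at least 50% at 15 µM in any one of the replicates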;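 note: 0% = enzyme with DMSO only and 100% = wells lacking enzyme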
# * = called active by the depositor; / = not tested or not shown. Compounds with a hit are over-represented: about 2% of the library has one in this group of screens.
SMILES,GC-B act,NPR1 activator,ADAM10 inh,ADAM17 inh,FAS TE block,FAS-TE conf
CCOC1=C2[C@H](c3ccccc3)N(S(=O)(=O)c3ccccc3)C[C@H]2n2c(=O)n(-c3ccccc3)c(=O)n2C1,0,-3,12,3,73*,39
O=C(NCc1ccccc1)[C@H]1CCCN1,-5,-1,-3,-3,/,/
COc1cc2nc3n(c(=O)c2cc1OC)-c1cc2ccccc2cc1C(=O)NC3CC(C)C (centres undefined),-8,-4,-2,2,28,/
COc1ccc(C(=O)NCCNc2ncc(C(F)(F)F)cc2Cl)cc1[N+](=O)[O-],-9,-3,7,2,53*,47*
COC(=O)C1=C(C(=O)OC)[C@@H]2N(C)c3ccc(OC)cc3[C@@]23C[C@@H](C(=O)OC)N(S(=O)(=O)c2ccc([N+](=O)[O-])cc2)C3=N1,-1,-2,4,1,66*,27
Cc1ccc(C(=O)CN(CCCC(N)=O)S(=O)(=O)c2ccc([N+](=O)[O-])cc2)cc1,5,-2,-5,0,68*,52*
O=C(Cn1cc(C(=O)C2CC2)c2ccccc21)NCc1ccc2c(c1)OCO2,-6,-10,-9,-8,59*,55*
O=C(CCN1CCCCC1)c1ccccc1,-9,62*,-11,2,-6,/
CCC1=NN(C(=O)c2cccc(Br)c2)C(O)(c2ccc(Br)cc2)C1 (centres undefined),-11,-6,4,0,52*,47
COc1ccc(NC(=S)N2CCN(c3ccc4c(c3)C3CCN(C(=O)OCc5ccccc5)C4C3)CC2)c(OC)c1 (centres undefined),-1,4,-1,4,57*,11
C=CCn1c(SCC(=O)Nc2ccc(O)cc2)nc2sc(C)c(C)c2c1=O,-2,-5,-3,-3,-2,/
O=C(Cn1c(-c2cncs2)nc2ccccc21)NCc1cccs1,7,-1,-10,-6,/,/
CCOC1=C2[C@@H](CN(S(=O)(=O)c3ccc(C)cc3)[C@H]2c2ccc(CC)cc2)[C@H]2C(=O)N(c3ccccc3)C(=O)[C@H]2C1,-3,3,-8,-5,50*,10
O=C(CCCn1c(SCc2cccc([N+](=O)[O-])c2)nc2ccccc2c1=O)NCC1CCCO1 (centres undefined),4,-12,2,-4,86*,30
CC(C)C[C@@H]1COc2cc(Br)ccc2S(=O)(=O)N1Cc1cn(Cc2ccc(C(F)(F)F)cc2)nn1,3,5,3,-1,/,/
COc1ccc(-c2nc3ccccc3c(=O)n2Cc2ccccc2)cc1COc1ccc(NC(C)=O)cc1,0,-4,-51,-19,/,/
Cc1ccc(C(=O)N2CCC3(CC2)Oc2ccc(F)cc2C(=O)C32CC(c3ccccc3)=NO2)s1 (centres undefined),-8,-10,17,6,72*,22
CCCCCCCCN1C(=O)[C@@H](CC(=O)NCCCCc2ccccc2)C[C@@]2(C(=O)OC)C1=C[C@H](C(C)(C)C)O[C@@H]2C,7,-2,-3,-4,/,/
Nc1[nH]c(C(=O)c2ccccc2)c(-c2ccc3ccccc3c2)c1C(=O)NC1CC1,-3,-8,-6,-3,/,/
COc1ccc(C2CC(c3ccccc3)=NN2S(=O)(=O)c2ccccc2)cc1 (centres undefined),2,-2,0,-2,6,/
O=C1NC(Cc2ccccc2)c2nc3ccccc3c(=O)n2-c2cc3ccccc3cc21 (centres undefined),9,-1,9,3,70*,-2
CC(C)(C)OC(=O)CNC(=O)c1nc[nH]c1C(=O)NCc1ccccc1,-1,-2,0,-1,-2,/
COCCOC(=O)C1=C(C)NC(=S)NC1/C=C/c1ccccc1 (centres undefined),2,28,-3,-3,-9,/
COc1ccc2nc(Nc3nc4cc5c(cc4s3)OCO5)sc2c1,-6,-5,-179,-49,1,/
COc1cc([N+](=O)[O-])cc(/C=N/NC(=O)c2cncc(Br)c2)c1O,-2,-8,-2,-1,59*,71*
SMILES,GC-B act,NPR1 activator,ADAM10 inh,ADAM17 inh,FAS TE block,FAS-TE conf
O=C(Nc1cccc(Cl)c1)OCCOc1ccccc1,-4,2,9,5,31,/
COc1ccc(OC)c(COC(=O)c2cc([N+](=O)[O-])ccc2N2CCOCC2)c1,-2,1,0,1,54*,51*
COc1ccc(-c2cc(-c3ccc(O)cc3)nc(N)c2C#N)cc1,10,35,-481,-234,57*,34
CC1=C(C(=O)OCC(Br)(Br)Br)C(c2cccc([N+](=O)[O-])c2)NC(=O)N1CCCC(=O)O (centres undefined),-1,-3,-6,-4,56*,65*
COc1ccc2c(c1)Sc1ccc(Cl)cc1N2,-20,-17,-18,-5,/,/
CC(C)(C)NC(=O)C(OC(=O)c1cccs1)c1ccccc1 (centres undefined),/,/,9,-2,-3,/
CCOC(=O)N1CCN(C(=O)C[C@H]2C(=O)N(CCCOC)C3=CCCCC[C@]32C(=O)OC)CC1,-1,1,-1,-2,/,/
COc1ccc(-c2cc(-c3nnc4sc(-c5cccs5)nn34)[nH]n2)cc1,-8,7,4,2,/,/
CN(C(=O)c1ccc(NC(=O)Cc2cccc(NC(=O)C3CCCN(S(=O)(=O)c4cccc([N+](=O)[O-])c4)C3)c2)cc1)C1CC1 (centres undefined),0,3,-8,4,28,/
CCc1cc2c(=O)oc(-c3ccccc3F)nc2s1,-11,-2,2,-3,75*,60*
C[C@@H]1CCCCO[C@@H](CN(C)Cc2ccccc2)[C@@H](C)CN([C@H](C)CO)C(=O)c2cc(NC(=O)Nc3cccc4ccccc34)ccc2O1,-4,2,-56,-16,52*,14
CCn1c(Cl)c(C=O)s/c1=N\S(=O)(=O)c1ccccc1,21,7,-1,-1,76*,33
CC(=NNc1nc2ccccc2s1)c1ncccn1,-1,8,1,1,6,/
CC(=O)CC[C@@H]1CC[C@]2(CCCN(C(=O)c3ccco3)C2)O1,-7,4,-7,-4,/,/
Cc1cccc(NC(=O)c2nc[nH]c2C(=O)NCCN(CCNC(=O)c2[nH]cnc2C(=O)Nc2cccc(C)c2)CCNC(=O)c2[nH]cnc2C(=O)Nc2cccc(C)c2)c1,4,-3,-4,-1,84*,1
